# In all, about 330,000 compounds went through this assay and about 7,700 (2.3%) were called active. About 26% were inconclusive and are not listed. Calls come from the whole dose curve; as a rule, active = well fitted inhibition curve with a large enough effect; inconclusive = small, poorly fitted or top-dose-only effect, or effect the other way; inactive = flat fitted curve, though single readings scatter. What follows is part of a selection rich in actives, with near analogues and random picks from the rest. Entries that show only a call come without a potency.
# Test: qHTS screen for small molecules that inhibit ELG1-dependent DNA repair in human embryonic kidney (HEK293T) cells expressing luciferase-tagged ELG1; note: nearly all actives have a fitted effect of over 55% in size
# Details: HEK293T ELG1-luciferase reporter, luminescence, 16 h, DNA damage induced by 5-fluorouridine; series mostly up to 46.1 µM
# Procedure, shortened: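 5-Fluorouridine DNA damage + compound/DMSO, 2,000 cells/well, 16 h, 37 °C/5% CO2. ONE-Glo, 30 min RT, luminescence. Readout = decrease in reporter signal.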
# Potency is the fitted concentration of half-maximal effect.
row,SMILES,Potency
1,Cc1c(C(=O)N2CCOCC2)[nH]c2ccc(OCc3ccccc3)cc12,18.4 µM (active)
2,COC(=O)CSC1=C(C#N)C(c2ccccc2OC)C(C(=O)OC)C(=O)N1 (stereo unspecified),inactive
3,N#CC(Cc1cc2ccccc2n1S(=O)(=O)c1ccccc1)OCc1ccccc1 (stereo unspecified),inactive
4,CCCN(CCC)c1nc2c(C)cccn2c(=O)c1/C=C1/SC(=S)N(Cc2ccco2)C1=O,inactive
5,COCCn1cnnc1SCC(=O)Nc1cccc(S(=O)(=O)N2CCCCC2)c1,inactive
6,COc1ccc2nc3n(c(=O)c2c1)-c1cc(C)ccc1C(=O)NC3Cc1ccc(O)cc1 (stereo unspecified),inactive
7,CC(OC(=O)/C=C/c1ccccc1)C(=O)Nc1ccc(C(N)=O)cc1 (stereo unspecified),inactive
8,COC(=O)COc1ccc(S(=O)(=O)N2CCOCC2)cc1,inactive
9,COc1cc(C(=O)NCc2ccc(-n3cccc3)cc2)cc(OC)c1OC,inactive
10,COc1ccc(-c2ccc(Nc3ccc(S(=O)(=O)N4CCCC4)cc3)nn2)cc1OC,23.1 µM (active)
11,COc1ccc(-c2nc(N)ncc2-c2ccc(Cl)cc2)c(O)c1,inactive
12,COc1ccc(-c2cc(C(=O)n3cnc4ccccc43)c3ccccc3n2)cc1,inactive
13,COc1ccc(C(C(=O)NC(C)(C)C)N(Cc2ccc(F)cc2)C(=O)CCC(=O)Nc2cc(C)on2)cc1 (stereo unspecified),inactive
14,Cc1ccc(C(=O)CN2C(=O)NC3(CCOc4ccccc43)C2=O)s1 (stereo unspecified),inactive
15,COc1ccc(Br)cc1CN(C)C(=O)C1CC(=O)N(C2CCCC2)C1 (stereo unspecified),inactive
16,CC(OC(=O)CNC(=O)c1ccco1)C(=O)Nc1ccc(Cl)cn1 (stereo unspecified),inactive
17,N#Cc1cc([N+](=O)[O-])ccc1NC(=O)COC(=O)c1cnccn1,inactive
18,CCN(CC)C(=O)[C@H]1C[C@H](CC(=O)NCC23CC4CC(CC(C4)C2)C3)C(=O)N2CCc3c([nH]c4cc(CCC(=O)N(C)C)ccc34)[C@]12C,inactive
19,O=C(OCC(=O)N1CCCCCC1)c1ccc(Cl)nc1,inactive
20,O=C(NCC1CCCO1)c1cc(-c2ccccc2)nc2ccccc12 (stereo unspecified),inactive
21,Cc1ccc(NC(=O)C2CCN(S(=O)(=O)c3ccc4c(c3)NC(=O)CO4)CC2)cc1C,inactive
22,COc1ccc(S(=O)(=O)Nc2ccc3oc(C)c(C(C)=O)c3c2)cc1,2.59 µM (active)
23,Cn1cccc1/C=N/NC(=O)CNc1cccc2ccccc12,13 µM (active)
24,O=S(=O)(c1ccc(Cl)cc1)c1nc(-c2ccco2)oc1N1CCCCC1,inactive
25,COc1cccc(NC(=S)N(CCc2c(C)[nH]c3ccccc23)Cc2ccco2)c1,20.6 µM (active)
26,CC(C)(C)OC(=O)C[C@@H]1C/C=C\C[C@@H](CC(=O)N[C@H](CO)Cc2ccccc2)C(=O)NCCOC1=O,inactive

# Reference: PubChem BioAssay AID504467 (National Center for Advancing Translational Sciences (NCATS), 2011)
